# From article PMC4336329 (PLoS ONE, 2015)
# Among all 310,000 compounds or so, about 2,200 (0.71%) showed an effect of 50% or more. The effect is printed as a negative number. The list comes from a sample in which strong results are over-represented; it also holds similar structures and randomly drawn compounds.
# Molecular target: human ether-à-go-go-related gene (hERG) potassium channel (human, UniProt Q12809)
# Assay: primary screen, population patch clamp on CHO cells stably expressing hERG; higher = less effect of the substance
# Chain of human ether-à-go-go-related gene (hERG) potassium channel (Q12809 whole entry, looked up): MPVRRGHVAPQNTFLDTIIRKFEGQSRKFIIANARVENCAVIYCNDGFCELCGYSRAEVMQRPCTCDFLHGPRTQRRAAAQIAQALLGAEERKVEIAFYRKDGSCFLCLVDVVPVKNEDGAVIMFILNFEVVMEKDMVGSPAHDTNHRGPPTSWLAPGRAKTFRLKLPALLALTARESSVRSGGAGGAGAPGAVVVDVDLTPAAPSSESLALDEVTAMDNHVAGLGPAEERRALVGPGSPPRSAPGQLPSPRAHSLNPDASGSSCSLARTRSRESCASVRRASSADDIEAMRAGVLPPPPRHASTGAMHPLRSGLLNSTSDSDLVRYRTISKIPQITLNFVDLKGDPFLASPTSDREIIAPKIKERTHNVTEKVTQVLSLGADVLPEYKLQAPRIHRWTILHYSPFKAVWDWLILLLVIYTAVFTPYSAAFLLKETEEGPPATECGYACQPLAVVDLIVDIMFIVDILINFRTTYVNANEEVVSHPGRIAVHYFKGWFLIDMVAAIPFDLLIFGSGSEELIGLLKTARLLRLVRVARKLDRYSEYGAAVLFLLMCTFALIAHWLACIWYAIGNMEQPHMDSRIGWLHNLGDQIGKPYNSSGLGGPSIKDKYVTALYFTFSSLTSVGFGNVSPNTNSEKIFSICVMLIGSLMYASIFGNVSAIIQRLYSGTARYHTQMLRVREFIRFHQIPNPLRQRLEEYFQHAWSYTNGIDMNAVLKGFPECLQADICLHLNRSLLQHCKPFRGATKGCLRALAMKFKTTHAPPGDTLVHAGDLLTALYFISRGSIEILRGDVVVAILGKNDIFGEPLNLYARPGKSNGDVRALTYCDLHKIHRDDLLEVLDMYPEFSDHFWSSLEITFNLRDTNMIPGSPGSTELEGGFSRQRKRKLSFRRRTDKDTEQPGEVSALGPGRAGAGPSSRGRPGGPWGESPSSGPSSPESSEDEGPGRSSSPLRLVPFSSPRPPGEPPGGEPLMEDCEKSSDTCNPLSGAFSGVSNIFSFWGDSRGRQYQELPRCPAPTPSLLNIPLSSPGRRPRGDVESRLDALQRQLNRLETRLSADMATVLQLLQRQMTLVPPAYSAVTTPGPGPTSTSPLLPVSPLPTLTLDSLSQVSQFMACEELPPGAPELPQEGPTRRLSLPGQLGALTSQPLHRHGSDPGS
row,Compound,"hERG current change (%, negative = inhibition) at 1uM"
1,Cc1ccc(NC(=O)CSc2ccc3nnc(-c4ccccn4)n3n2)cc1,5.84%
2,CCCCNC(=O)COC(=O)c1ccc(C)c(NC(=O)c2ccco2)c1,11.3%
3,O=C1CCN(CCc2ccccc2)CCN1[C@H](COc1ccccc1)Cc1ccccc1,-60.4%
4,c1ccc(SCCOCCN2CCc3ccccc3C2)cc1,-62.7%
5,CN(C)CCCNC(=O)/C(=C\c1ccc(-c2ccc(Br)cc2)o1)NC(=O)c1ccccc1,-82%
6,N#Cc1ccc(N2CCOCC2)nc1,1.37%
7,CCC(c1nnnn1CS(=O)(=O)c1ccc(C)cc1)N1CCC(C(N)=O)CC1.Cl (stereo not drawn),-3.7%
8,CCC(=O)NC1CC2CCCC(C1)N2Cc1ccc(C)cc1 (stereo not drawn),-11.9%
9,Cc1cccc(NC(=O)c2cc([N+](=O)[O-])ccc2N2CCN(C)CC2)c1,-41.2%
10,COc1ccccc1C(=O)Nc1ccnn1C1CCN(Cc2cnn(C)c2)CC1,-27%
11,COc1ccc(-c2nn(-c3ccccc3)cc2/C=N/Nc2ccc3ccccc3n2)cc1OC,7.59%
12,CCN(CC(=O)NCc1ccc(Cl)cc1)C(=O)CCC(=O)c1ccc(C)cc1,-8.96%
13,CCCCN(C)C(=O)C1CCN(CCCc2ccccc2)CC1.O=C(O)C(=O)O,-73.6%
14,O=S(=O)(c1ccc(Cl)cc1)N1CCC(O)(CN2CCN(Cc3ccccc3)CC2)CC1,-75.6%
15,OCC1(Cc2ccc(F)cc2)CCCN(CCc2ccccc2)C1 (stereo not drawn),-0.0287%
16,COc1ccc(S(=O)(=O)N2CCCC2CNC(=O)C(=O)Nc2ccc(C)cc2)cc1 (stereo not drawn),-0.606%
17,O=C(NCCCN1CCCC1=O)C1CCN(S(=O)(=O)c2cccc(C(F)(F)F)c2)CC1,23.6%
18,CC(C)N(Cc1nc(-c2ccc(Cl)cc2)no1)C(=O)CN(C)S(=O)(=O)c1ccc(Cl)cc1,-5.47%
19,Cc1ccc(CN2CCN(Cc3cccc4c3OCO4)CC2CCO)cc1 (stereo not drawn),-16.1%
20,CCc1ccc(CN(C)C(=O)C2CCC(=O)N(CC3CCCCC3)C2)cc1 (stereo not drawn),-12.3%
21,CC(C)C(C(=O)C=[N+]=[N-])N1C(=O)c2ccccc2C1=O (stereo not drawn),11.2%
22,Br.CCCCCCCCn1c2c(c(=N)c3c1CCC3)CCCC2,-84.6%
23,Cn1cccc1Cc1nnc(SCC(=O)N2CCCC2)n1CCc1ccccc1,10.7%
24,CS(=O)(=O)Nc1ccc(C2=NN(C(=O)c3ccco3)C(c3ccc(F)cc3)C2)cc1 (stereo not drawn),-44.7%
25,O=C(NCc1cccnc1)c1cccn2c(=O)c3sccc3nc12,-16.3%
26,COCCN1C(=O)N[C@H](c2cccc(C(F)(F)F)c2)C(C(=O)OC)=C1C,5.44%
27,Cc1cccn2c(=O)nc(SCC(=O)NCc3ccc4c(c3)OCO4)nc12,-1.11%
28,COc1ccc(-n2cc(-c3ccc(OC(F)F)cc3)[n+]3c2CCCCC3)cc1.[Br-],-52.9%
29,O=C(NCCS(=O)(=O)N1CCN(c2ccccc2F)CC1)C1CC(=O)N(c2ccccc2)C1 (stereo not drawn),11.6%
30,CCOc1cc(C2C3=C(CC(C)(C)CC3=O)N(CCCOC)C3=C2C(=O)CC(C)(C)C3)ccc1O,14%
